IL1B secr inh – inflammasome signaling inhibition, IL-1 beta readout; THP-1 LPS/ATP IL-1B secretion, AlphaLISA, 16 h; stronger effect = lower value; activity change, % at 57.5 µM; 4.7% of 360,000 active; AID 743279; in the data active means activity change below about -50%; inconclusive means mostly about -30% to -49%
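THP-1 cells pretreated 1 hr with compounds (up to 57.5 uM final), then stimulated with LPS (250 ng/mL final) plus ATP (1.25 mM final); secreted IL-1B measured by AlphaLISA after 16 hr, decreased signal indicating inhibition.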
TDP1 cell CPT – DT40-hTDP1 cell growth loss with CPT; Potency, µM (series often up to 46.2 µM), hits mostly inhibitors; chicken DT40 Tdp1-/-;hTDP1 cells + 20 nM CPT, ATP luminescence, 48 h; AID 686979; 12% of 420,000 active; further: nearly all actives have a fitted effect of over 55% in size
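Chicken DT40 Tdp1-/- cells complemented with human TDP1, 400 cells/well, exposed to compounds plus 20 nM camptothecin for at least 48 h at 37 C; viability read as ATP content by CellTiter-Glo luminescence.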
HT1080NT lethal – kills 2HG-producing HT-1080-NT fibrosarcoma cells; Potency, µM (series often up to 46.1 µM), actives largely listed as cytotoxic; AID 686970; HT-1080-NT fibrosarcoma viability, CellTiter-Glo ATP luminescence, 48 h; 1.6% of 360,000 active;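 further: NT is the 2HG producing partner of a matched IDH1 knockdown line; nearly all actives have a fitted effect of over 55% in size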
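Compounds were tested in concentration-response format on HT-1080-NT cells for 48 hours at 37 degrees C. Cell viability came from CellTiter-Glo luminescence; curves were classified by r2, response magnitude and activity.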
DT40 TDP1 no CPT – qHTS for Inhibitors of human tyrosyl-DNA phosphodiesterase 1 (TDP1): qHTS in cells in absence of CPT | 15% of 420,000 active | Potency, µM (highest dose often 46.2 µM), usual class: inhibitors | AID 686978, 2013 | DT40 Tdp1-/- hTDP1 cells, no CPT, ATP luminescence, 48 h; further: nearly all actives have a fitted effect of over 55% in size
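Readout: luminescence from CellTiter-Glo after 30 min in the dark at RT. Cells: DT40 Tdp1-/- with stable hTDP1, 400/well. Exposure: compounds alone, ≥48 hr, 37 °C.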
HT1080 IDH1KD tx – toxicity to HT-1080 IDH1 knockdown cells (counter line). HT-1080 IDH1 knockdown viability, ATP luminescence, 48 h. AID 686971. Potency, µM (highest dose often 46.1 µM), most hits filed as cytotoxic. 2% of 360,000 active
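Luminescent ATP read-out (CellTiter-Glo, 10 min at room temperature) after 48 h compound exposure at 37 °C gave viability of IDH1-knockdown HT-1080 cells. Activity was normalised to DMSO and cell-free wells, then fitted as concentration-response curves.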
A number is an active result; n = inactive; u = inconclusive; x = no result shown; [ ] = remark or other dose. An excerpt weighted towards active compounds, which were near 19% of everything screened. Unless noted, the call rests on the fitted dose curve; in most records, active means well fitted curve in the direction sought with a large enough effect; inconclusive means small, poorly fitted or top-dose-only effect, or another doubt; inactive means no such curve, though single readings can be large; an effect the other way counts as inactive or inconclusive.

SMILES	IL1B secr inh	TDP1 cell CPT	HT1080NT lethal	DT40 TDP1 no CPT	HT1080 IDH1KD tx
COc1ccc(CNc2cc(C)nc3ncnn23)c(OC)c1	n	u	u	10µM	u
CCC(c1nnnn1Cc1ccco1)N(Cc1cc2cc(C)cc(C)c2[nH]c1=O)CC1CCCO1 (stereo not drawn)	n	15µM	n	18µM	n
O=C(c1nn2c(C(F)(F)F)cc(-c3cccs3)nc2c1Br)N1CCCc2ccccc21	n	9.2µM	n	8.2µM	u
c1ccc(CC2CCN(c3ncnc4sccc34)CC2)cc1	-51	5.2µM	12µM	2.6µM	u
CC(C)c1ccc(/C=N/NC(=O)c2c(Cl)cnn2C)cc1	n	n	n	n	n
CCC(C)(C)n1nnnc1C(c1ccc2ncccc2c1)N1CCCC(C)C1 (stereo not drawn)	n	n	n	11µM	n
COc1cc2cc(/C=C/C(=O)c3ccco3)c(Cl)nc2cc1OC	n	4.1µM	u	4.6µM	n
O=C(Nc1cccc(NC(=O)c2cncc(Br)c2)c1)c1cncc(Br)c1	n	12µM	u	4.6µM	u
CCc1ccc(NC(=O)CSc2nnc(Cc3cccn3C)n2-c2ccc(OC)cc2)cc1	n	n	n	n	n
COc1ccc(-c2cc(N)n(S(=O)(=O)c3c(F)c(F)c(F)c(F)c3F)n2)cc1OC	-87	0.18µM	7.1µM	0.82µM	4µM
CCCN(CC(=O)Nc1cccc(Br)c1)CC(=O)Nc1ccc(F)c(F)c1F	-92.3	u	u	u	u
COc1cc(N=Nc2cccc(S(N)(=O)=O)c2)c2ccccc2c1N	u	u	20.6µM	18.4µM	14.6µM
COc1ccc(NC(=O)CN(C)C(=O)c2cccc(NS(=O)(=O)c3ccc(Br)cc3)c2)cc1	n	u	n	u	n
CCc1nn(C(C)C(=O)NCCN2CCCCCC2)c(=O)c2cc3occc3n12 (stereo not drawn)	n	n	n	n	n
O=C(O)CC(c1ccccc1)c1ccc2c(c1)OCO2 (stereo not drawn)	n	n	n	n	n
Cc1ccccc1N1CCN(C2CCCN(C(=O)CCC3(C)CC3)C2)CC1 (stereo not drawn)	n	u	n	u	n
Cc1cnc(SCc2ccccn2)nc1C1CCCN(C(=O)c2coc3c2C(=O)CCC3)C1 (stereo not drawn)	x	u	x	23µM	x
Cc1ccc(-n2nc3c(c2NC(=O)CC(C)C)CS(=O)(=O)C3)c(C)c1	n	n	n	n	n
NCCCC[C@H](NC(=O)[C@@H]1CCCN1C(=O)[C@@H]1CSSC[C@H](N)C(=O)N[C@@H](Cc2ccc(O)cc2)C(=O)N[C@@H](Cc2ccccc2)C(=O)N[C@@H](CCC(N)=O)C(=O)N[C@@H](CC(N)=O)C(=O)N1)C(=O)NCC(N)=O	x	n	x	n	x
CCCCCCCCNc1ncnc2[nH]ncc12	n	4.6µM	u	3.7µM	u
CCOC(=O)c1cccc(NC(=O)CCCn2c(C)c3cnn(-c4ccccc4)c(=O)c3c2C)c1	x	18.4µM	x	16.4µM	x
Cc1c(Cl)cccc1-n1nc(C)c2c(C(=O)NCc3ccccc3)cc(C3CC3)nc21	x	n	x	n	x
N=c1c(C(=O)NCc2ccc(F)cc2)cc2c(=O)n3ccccc3nc2n1Cc1ccco1	n	16.4µM	n	16.4µM	n
NCCCCCc1cn([C@@H](CO)C(=O)NCCCCCCCCCCC(=O)N2CCNCC2)nn1	n	n	n	n	n
Cc1cc(-n2c(SCC(=O)Nc3ccc(Br)cc3)nc3n[nH]c(C)c3c2=N)ccc1Cl	n	u	n	u	n
SMILES	IL1B secr inh	TDP1 cell CPT	HT1080NT lethal	DT40 TDP1 no CPT	HT1080 IDH1KD tx
CC(C)(C)NC(=S)NNC(=O)c1cccc(Br)c1	n	5.8µM	n	6.5µM	n
Cc1noc(C)c1S(=O)(=O)NC(=O)C1(C)CCN1C(=O)Cc1ccc(-c2ccccc2)cc1 (stereo not drawn)	n	n	n	n	n
CC(=O)c1ccc(-c2ccc(C(=O)Nc3nc(-c4ccccn4)cs3)o2)cc1	n	2.9µM	u	3.7µM	10µM
COC(=O)[C@@]12C[C@@H](CC(=O)N3CCN(C(=O)C4CC4)CC3)C(=O)N(Cc3ccc4c(c3)OCO4)C1=CCC(C)(C)C2	n	u	n	16.4µM	n
CC1CCN(C(=O)Cn2ncc3c4ccccc4n(C)c3c2=O)CC1	n	n	n	n	n
CCOC(=O)[C@]12CCC=C1N(Cc1ccc3c(c1)OCO3)C(=O)[C@H](CC(=O)NCC1CCCCC1)C2	n	u	n	u	n
Nc1nc(CN2CCN(c3ccccc3F)CC2)nc(Nc2ccccc2)n1	n	23µM	n	u	n
Cc1cc(S(=O)(=O)N2CCN(c3c(C)cccc3C)CC2)ccc1F	n	n	u	u	u
CCc1nnc(NC(=O)CSc2nc(-c3ccccc3)cc(-c3ccc(OC)cc3)c2C#N)s1	n	23.1µM	n	20.6µM	n
CCC(C)NCC(=O)Nc1cc(S(=O)(=O)N(CC)c2ccccc2)ccc1Cl (stereo not drawn)	-52.9	20.6µM	n	23.1µM	n
Cc1ccc(NC(=O)CSc2nc(=O)n(CCCN3CCOCC3)c3c2CCCC3)c(C)c1	n	n	n	n	n
Cc1cccc(Nc2nc(N)nc(CN3CCN(c4ccc(F)cc4)CC3)n2)c1	u	18µM	n	16µM	n
O=[N+]([O-])c1cc(-c2csc(NCCc3nc4cc(Cl)c(Cl)cc4n3CCCO)n2)ccc1Cl	u	16µM	n	u	n
O=C(CSc1ccccc1)Nc1ccc(-c2nc3ccccc3[nH]2)cc1	n	23µM	13µM	10µM	u
CCN(CC)CCn1c(SCC(=O)Nc2ccc3c(c2)CCC3)nc2ccccc2c1=O	u	u	u	2.31µM	u
CCCC(=O)Nc1c(I)cc(I)c(CC(CC)C(=O)O)c1I (stereo not drawn)	x	n	x	n	x
C#Cc1ccc(NC(=O)C2(C)CCN2C(=O)CC(c2ccccc2)c2ccccc2)cc1 (stereo not drawn)	n	16.4µM	u	u	u
O=C(/C=C/c1cn(-c2ccccc2)nc1-c1cccnc1)N1CCCCC1	n	u	n	18µM	n
Cc1cc2nc(-c3cccc(Cl)c3)c(Cc3cccc(Cl)c3)n2c(C)c1Br	n	n	n	n	n
O=C(CCl)Nc1cccc(Oc2cnccn2)c1	-88	18µM	u	9.2µM	u
Nc1cc(S(=O)(=O)Nc2ccccc2Cl)ccc1N1CCCCC1	n	15µM	n	9.2µM	n
CCCCNCc1cc(Br)c(OCC(=O)NCc2ccccc2)c(OC)c1	n	n	n	u	n
CC(C)Oc1ccc(S(=O)(=O)N2CCCCC2)cc1NC(=O)C1CSC2(C)CCC(=O)N12 (stereo not drawn)	n	u	n	u	n
COc1ccc(CCNC(=O)c2cc(COc3c(C)cccc3C)on2)c(OC)c1	n	23.1µM	n	n	n
COCC(=O)N(C)C[C@H]1Oc2cc(C#Cc3cccnc3)ccc2S(=O)(=O)N([C@H](C)CO)C[C@H]1C	n	n	n	u	n
Cc1ccc(OCC(=O)NNC(=O)Nc2ccc(Cl)cc2)c(Br)c1	n	n	n	n	n
NS(=O)(=O)c1ccc(N=C2C(=O)Nc3ccccc32)cc1	n	n	n	n	n
COc1ccc(NC(=O)COC(=O)c2ncc(Cl)c(Cl)c2Cl)c(OC)c1	n	n	n	n	n

Bioassay records from PubChem BioAssay.
